Values joined by “and” are separate entries in the source; they are usually repeats but may differ in a detail not shown here. Equal entries are not always repeated. Compounds without any hit were thinned out: in the full panel of roughly 83,000, 20% have a hit.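 Note: values are percent growth. 100 is the growth of untreated cells, values between 100 and 0 indicate rising inhibition; between -100 and 0 indicates cell death.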 The source holds several records for some structures; these can differ, active in one and inactive in another. Active and inactive are the calls of the source. The calls were made as follows: active = growth percent below 10; inactive = the rest.
How the values were obtained:
Assay in all cases: NCI-60 one-dose screen, 48 h (100 = growth as untreated, 0 = no growth, -100 = all killed)
HCT-15 colon = test system: HCT-15 colon
HT29 colon = test system: HT29 colon
SNB-75 CNS = test system: SNB-75 CNS
SNB-19 CNS = test system: SNB-19 CNS
U251 CNS = test system: U251 CNS
PC-3 prostate = test system: PC-3 prostate
SK-MEL-5 melanoma = test system: SK-MEL-5 melanoma
UACC-62 melanoma = test system: UACC-62 melanoma
LOX IMVI melanoma = test system: LOX IMVI melanoma
SK-MEL-2 melanoma = test system: SK-MEL-2 melanoma
EKVX NSCLC = test system: EKVX NSCLC
UO-31 renal = test system: UO-31 renal
TK-10 renal = test system: TK-10 renal
ACHN renal = test system: ACHN renal
CAKI-1 renal = test system: CAKI-1 renal
A498 renal = details: 10 µM unless noted
CCRF-CEM leukemia = test system: CCRF-CEM leukemia
MOLT-4 leukemia = test system: MOLT-4 leukemia
SK-MEL-28 melanoma = details: 10 µM unless noted
SN12C renal = details: 10 µM unless noted

COc1ccc(Cl)cc1C(=O)NCCc1ccc(S(=O)(=O)NC(=O)NC2CCCCC2)cc1
growth (HCT-15 colon; 10 µM): 109% (inactive) and 108% (inactive)
growth (HCT-15 colon; 100 µM): 42.6% (inactive)
growth (HT29 colon; 10 µM): 127% (inactive) and 131% (inactive)
growth (HT29 colon; 100 µM): 77% (inactive)
growth (SNB-75 CNS; 10 µM): 104% (inactive) and 94% (inactive)
growth (SNB-75 CNS; 100 µM): 67.4% (inactive)
growth (SNB-19 CNS; 10 µM): 104% (inactive) and 97.9% (inactive)
growth (SNB-19 CNS; 100 µM): 68.5% (inactive)
growth (U251 CNS; 10 µM): 94.3% (inactive) and 98.7% (inactive)
growth (U251 CNS; 100 µM): 60.3% (inactive)
growth (PC-3 prostate; 10 µM): 93.2% (inactive) and 110% (inactive)
growth (PC-3 prostate; 100 µM): 52.8% (inactive)
growth (SK-MEL-5 melanoma; 10 µM): 101% (inactive) and 96.2% (inactive)
growth (SK-MEL-5 melanoma; 100 µM): 45.5% (inactive)
growth (UACC-62 melanoma; 10 µM): 83.8% (inactive) and 92.1% (inactive)
growth (UACC-62 melanoma; 100 µM): 51.2% (inactive)
growth (LOX IMVI melanoma; 10 µM): 102% (inactive) and 95.9% (inactive)
growth (LOX IMVI melanoma; 100 µM): 64.7% (inactive)
growth (SK-MEL-2 melanoma; 10 µM): 113% (inactive)
growth (SK-MEL-2 melanoma; 100 µM): 75.8% (inactive)
growth (EKVX NSCLC; 10 µM): 95.5% (inactive) and 99.6% (inactive)
growth (EKVX NSCLC; 100 µM): 58.6% (inactive)
growth (UO-31 renal; 10 µM): 96.2% (inactive) and 79.1% (inactive)
growth (UO-31 renal; 100 µM): 40.6% (inactive)
growth (TK-10 renal; 10 µM): 115% (inactive) and 99.1% (inactive)
growth (TK-10 renal; 100 µM): 92.1% (inactive)
growth (ACHN renal; 10 µM): 96.9% (inactive) and 101% (inactive)
growth (ACHN renal; 100 µM): 54.8% (inactive)
growth (CAKI-1 renal; 10 µM): 94.5% (inactive) and 94.3% (inactive)
growth (CAKI-1 renal; 100 µM): 56.7% (inactive)
growth (A498 renal): 73.2% (inactive)
growth (CCRF-CEM leukemia; 10 µM): 86.3% (inactive) and 95.1% (inactive)
growth (CCRF-CEM leukemia; 100 µM): 64.1% (inactive)
growth (MOLT-4 leukemia; 10 µM): 113% (inactive) and 98.6% (inactive)
growth (MOLT-4 leukemia; 100 µM): 60.6% (inactive)

CCN(CC)CCNc1ccc(C)c2sc3ccccc3c(=O)c12 (tested in a mixture with another compound)
growth (HCT-15 colon; 10 µM unless noted): 14.5% (inactive) and 14.2% (inactive)
growth (HT29 colon; 10 µM unless noted): 1.12% (active) and 10.8% (inactive)
growth (SNB-75 CNS; 10 µM unless noted): 25.6% (inactive) and 51% (inactive)
growth (SNB-19 CNS; 10 µM unless noted): 41.1% (inactive) and 26.3% (inactive)
growth (U251 CNS; 10 µM unless noted): 18.4% (inactive) and 15.1% (inactive)
growth (PC-3 prostate; 10 µM unless noted): 50.4% (inactive) and 35.3% (inactive)
growth (SK-MEL-5 melanoma; 10 µM unless noted): -85.6% (active) and -91.5% (active)
growth (UACC-62 melanoma; 10 µM unless noted): -68.8% (active) and -47.5% (active)
growth (LOX IMVI melanoma; 10 µM unless noted): -17% (active) and -40.3% (active)
growth (SK-MEL-28 melanoma): -3.67% (active) and -6.09% (active)
growth (SK-MEL-2 melanoma; 10 µM unless noted): 59.2% (inactive) and 86.4% (inactive)
growth (EKVX NSCLC; 10 µM unless noted): 68.6% (inactive) and 86.6% (inactive)
growth (SN12C renal): 35.1% (inactive) and 36.4% (inactive)
growth (UO-31 renal; 10 µM unless noted): -4.88% (active) and 2.67% (active)
growth (TK-10 renal; 10 µM unless noted): 23.1% (inactive) and 50% (inactive)
growth (ACHN renal; 10 µM unless noted): 16.7% (inactive) and 10.4% (inactive)
growth (CAKI-1 renal; 10 µM unless noted): 22.4% (inactive) and 29.9% (inactive)
growth (A498 renal): 102% (inactive) and 75.7% (inactive)
growth (CCRF-CEM leukemia; 10 µM unless noted): 55.7% (inactive) and 29.3% (inactive)
growth (MOLT-4 leukemia; 10 µM unless noted): 8.98% (active) and 26.9% (inactive)

CN(C)CCCN1c2ccccc2Sc2ccc(Cl)cc21
growth (HCT-15 colon; 10 µM unless noted): 73.4% (inactive) and 109% (inactive) and 88.5% (inactive)
growth (HT29 colon; 10 µM unless noted): 27.4% (inactive) and 120% (inactive) and 62.9% (inactive)
growth (SNB-75 CNS; 10 µM unless noted): 48.3% (inactive) and 106% (inactive) and 58.8% (inactive)
growth (SNB-19 CNS; 10 µM unless noted): 98.2% (inactive) and 92.4% (inactive) and 94.5% (inactive)
growth (U251 CNS; 10 µM unless noted): 78.1% (inactive) and 106% (inactive) and 93.4% (inactive)
growth (PC-3 prostate; 10 µM unless noted): 67.3% (inactive) and 103% (inactive) and 80.3% (inactive)
growth (SK-MEL-5 melanoma; 10 µM unless noted): 3.06% (active) and 102% (inactive) and 79% (inactive)
growth (UACC-62 melanoma; 10 µM unless noted): 75.3% (inactive) and 89.8% (inactive) and 88.9% (inactive)
growth (LOX IMVI melanoma; 10 µM unless noted): 78.3% (inactive) and 113% (inactive) and 100% (inactive)
growth (SK-MEL-28 melanoma): 83.6% (inactive) and 108% (inactive) and 98.8% (inactive)
growth (SK-MEL-2 melanoma; 10 µM unless noted): 77.6% (inactive) and 107% (inactive) and 112% (inactive)
growth (EKVX NSCLC; 10 µM unless noted): 91.6% (inactive) and 147% (inactive)
growth (SN12C renal): 66.7% (inactive) and 117% (inactive) and 78.8% (inactive)
growth (UO-31 renal; 10 µM unless noted): 54.4% (inactive) and 89.3% (inactive) and 50.3% (inactive)
growth (TK-10 renal; 10 µM unless noted): 122% (inactive) and 92.6% (inactive)
growth (ACHN renal; 10 µM unless noted): 44.8% (inactive) and 108% (inactive) and 68.7% (inactive)
growth (CAKI-1 renal; 10 µM unless noted): 75.1% (inactive) and 257% (inactive) and 52.5% (inactive)
growth (A498 renal): 105% (inactive) and 120% (inactive) and 108% (inactive)
growth (CCRF-CEM leukemia; 10 µM unless noted): 73.6% (inactive) and 98.7% (inactive)
growth (MOLT-4 leukemia; 10 µM unless noted): 69.7% (inactive) and 102% (inactive) and 83.3% (inactive)

CC(CN=Cc1ccccc1O)N=Cc1ccccc1O (centres undefined)
growth (HCT-15 colon; 10 µM unless noted): 105% (inactive) and 97.2% (inactive)
growth (HT29 colon; 10 µM unless noted): 115% (inactive) and 110% (inactive)
growth (SNB-75 CNS; 10 µM unless noted): 104% (inactive) and 82.4% (inactive)
growth (SNB-19 CNS; 10 µM unless noted): 96.1% (inactive) and 101% (inactive)
growth (U251 CNS; 10 µM unless noted): 96.6% (inactive) and 104% (inactive)
growth (PC-3 prostate; 10 µM unless noted): 96% (inactive) and 95.8% (inactive)
growth (SK-MEL-5 melanoma; 10 µM unless noted): 102% (inactive) and 106% (inactive)
growth (UACC-62 melanoma; 10 µM unless noted): 107% (inactive) and 105% (inactive)
growth (LOX IMVI melanoma; 10 µM unless noted): 101% (inactive) and 88.8% (inactive)
growth (SK-MEL-28 melanoma): 117% (inactive) and 102% (inactive)
growth (SK-MEL-2 melanoma; 10 µM unless noted): 154% (inactive) and 102% (inactive)
growth (EKVX NSCLC; 10 µM unless noted): 102% (inactive) and 111% (inactive)
growth (SN12C renal): 90.4% (inactive) and 98.7% (inactive)
growth (UO-31 renal; 10 µM unless noted): 107% (inactive) and 80.3% (inactive)
growth (TK-10 renal; 10 µM unless noted): 110% (inactive) and 106% (inactive)
growth (ACHN renal; 10 µM unless noted): 103% (inactive) and 93.8% (inactive)
growth (CAKI-1 renal; 10 µM unless noted): 93.6% (inactive) and 99.1% (inactive)
growth (A498 renal): 121% (inactive) and 105% (inactive)
growth (CCRF-CEM leukemia; 10 µM unless noted): 92.3% (inactive) and 96.2% (inactive)

— PubChem BioAssay (NCI)
